Active and inactive are the calls of the source. The calls were made as follows: active = hit-call score of the fitted dose curve at least 0.9, where 1 is the maximum; inactive = score below 0.9.

A short description of this experiment: CCTE_Padilla_ZF_Score.General: CCTE's 144 Hour Post-fertilization zebrafish Assay Score for General Malformation, Padilla Lab (AID 2284411). In short, it runs like this:
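Malformation, death and hatching were scored at 6 dpf by two blinded observers under a stereo microscope. Embryos were dosed singly from 6-8 hpf in sealed plates of 10% Hanks' at 26C and rinsed on 5 dpf; DMSO baseline.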
As for `O=C(O)C(F)(F)C(F)(F)C(F)(F)C(F)(F)C(=O)O`, the call was inactive.
On the same count and under the same terms, in the case of `c1ccc2c(c1)[nH]c1ccccc12` it was “inactive”.
Still for that read-out and setting: under `C[N+](C)(C)CCCNS(=O)(=O)C(F)(F)C(F)(F)C(F)(F)C(F)(F)C(F)(F)C(F)(F)C(F)(F)C(F)(F)F` stands “inactive”.
`CCCCCCOC(=O)CCCCC(=O)OCCCCCC`: the molecule was classed as inactive.
Still for that read-out and setting: in the case of `CCCCCCC=O` it was “inactive”.
On the same count and under the same terms, in the case of `C=CC(=O)OCCCCCCOC(=O)C=C` it was “inactive”; in that of `C=CC(=O)OCCCCCCCC(C)C`, “inactive”.
Usually AC50 stands for the concentration giving half of the maximal activity seen. As for `COc1ccc(C(=O)c2ccccc2)c(O)c1`, the AC50 is 7.03 µM (active).
For the molecule `CCCCCCCO`, the result was inactive.
On the same count and under the same terms, in the case of `C=CC(=O)NC(C)(C)C` it was “inactive”; in that of `C=CCCCCCCCCC=O`, “inactive”; in that of `c1ccc2sc(SSN3CCOCC3)nc2c1`, “inactive”.

For the origin of these results see PubChem BioAssay (EPA / NIEHS).
